Results filed as inconclusive are left out. A number with no mark means an inactive call. The source made the active and inactive calls. The call rests on the fitted dose curve; in most records, active means well fitted curve in either direction with a large enough effect (not every such curve was filed as active); inconclusive means small, poorly fitted or top-dose-only effect, or another doubt; inactive means flat fitted curve, though single readings scatter.
On the % scale 0 is the no-effect control and ±100 the full control effect.

The nature of this experiment: AP1 Signaling Pathway (AID 357).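 Further: ME-180 reporter cells stimulated with EGF at its EC50 level.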 The following applies: ME-180 (cervical carcinoma) AP-1-bla reporter, EGF-induced, beta-lactamase ratio, 5 h; at 7.69 µM (top of the series) unless noted. Summed up:
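First, ME-180 AP-1-bla cells were cultured overnight at 37 °C in low-serum Opti-MEM. Next, titrated compounds with EC50 EGF were incubated 5 hours. Finally, CCF4 was added for 2.5 hours and the 460/530 nm ratio recorded.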
`CN(C)Cc1ccccc1-c1cc(N(C)Cc2ccco2)ncn1`: the activity change, negative = inhibition was 4.53%.

In the case of `c1cncc(-c2cncnc2NC2CCNCC2)c1`, the activity change, negative = inhibition is 11.1%.

With `Cn1cc(-c2nc3cnc(Oc4ccccc4)nc3n(C)c2=O)c2ccccc21`, the activity change, negative = inhibition is 0.766%. For `CN(C)c1ncc2nc(-c3ccccc3)c(=O)n(-c3ccccc3)c2n1`, the activity change, negative = inhibition was 15.6%.

Consider `CN1CCN(c2ncc3nc(-c4cc(F)cc(F)c4)c(=O)n(C4CC4)c3n2)CC1`, for which the activity change, negative = inhibition was -8.53%. With `O=c1c(-c2ccc(F)cc2)nc2cnc(N3CCNCC3)nc2n1Cc1ccc(F)cc1`, the activity change, negative = inhibition was 115% [activator] (active). With `O=c1c(-c2cc(F)cc(F)c2)nc2cncnc2n1-c1ccccc1`, the activity change, negative = inhibition is -15.8%.

For `CN(Cc1ccco1)c1ncncc1-c1ccccc1Cl`, the activity change, negative = inhibition was 23.7%.

Take `O=c1cnc2cnc(N3CCOCC3)nc2n1CCc1ccccc1`: the activity change, negative = inhibition is -4.12%.

Turning to `CN1CCN(c2ncncc2-c2ccc(C(=O)N(C)C)cc2)CC1`, the activity change, negative = inhibition was 14.8%. As for `CC(=O)NCCNc1ncncc1-c1ccccc1C`, the figure is 10.6%; as for `COCCn1c(=O)cnc2cnc(Oc3ccccc3)nc21`, -14.7%; as for `COCCn1c(=O)c(-c2ccc(Cl)cc2)nc2cnc(Oc3cccc(Cl)c3)nc21`, 13.2%. As for `COc1ccc(CNc2ccnc(-c3ccc4c(c3)OCO4)n2)c(OC)c1`, the activity change, negative = inhibition was -15%.

In the case of `COc1ncc2nc(-c3cc(F)cc(F)c3)c(=O)n(C)c2n1`, the activity change, negative = inhibition is -19.2%. As for `COc1cccc(Nc2ncc3nc(-c4ccccc4)c(=O)n(Cc4cccs4)c3n2)c1`, the activity change, negative = inhibition was -7.2%. For the molecule `COc1ccc(-c2nc3cnc(N4CCN(C)CC4)nc3n(Cc3ccc(F)cc3)c2=O)cc1`, the activity change, negative = inhibition is 99.5% [activator] (active). For the molecule `COCCn1c(=O)c(-c2cc(F)cc(F)c2)nc2cnc(N3CCOCC3)nc21`, the activity change, negative = inhibition was 11.2%.

Turning to `CN(C)c1ncnc2ccc(-c3cccnc3)cc12`, the activity change, negative = inhibition is -15%. `CCNc1ncc2nc(-c3cn(C)c4ccccc34)c(=O)n(Cc3cccc(OC)c3)c2n1`: the activity change, negative = inhibition was 0.603%. `COc1ccc(Oc2ncc3nc(C)c(=O)n(-c4ccccc4)c3n2)cc1`: the activity change, negative = inhibition was -15.8%. Consider `CN(C)Cc1ccccc1-c1nc(NCc2cccs2)c2ccccc2n1`, for which the activity change, negative = inhibition was 25.7%. As for `CN(Cc1ccco1)c1ncncc1-c1cccc(C#N)c1`, the figure is 21.3%; as for `O=c1c(-c2ccc(F)cc2)nc2cnc(N3CCOCC3)nc2n1Cc1cccs1`, 14.2%. `CCNc1ncc2nc(-c3ccc(Cl)cc3)c(=O)n(C[C@H]3CCCO3)c2n1`: the activity change, negative = inhibition is 25.5%. For the molecule `COc1ccc(-n2c(=O)c(-c3cccs3)nc3cnc(N(C)C)nc32)cc1`, the activity change, negative = inhibition was -10.2%. As for `Cn1cc(-c2nc3cnc(Oc4ccccc4)nc3n(C3CC3)c2=O)c2ccccc21`, the figure is 13.1%; as for `O=c1c(-c2cccs2)nc2cnc(N3CCOCC3)nc2n1Cc1ccc(F)cc1`, 27.4%; as for `O=c1c(-c2ccc(F)cc2)nc2cnc(Nc3ccccc3)nc2n1C[C@H]1CCCO1`, -19.3%. In the case of `O=c1c(-c2cc(F)cc(F)c2)nc2cncnc2n1Cc1ccccc1`, the activity change, negative = inhibition is 16.7%. Take `c1ccc(Nc2cc(-c3ccoc3)ncn2)cc1`: the activity change, negative = inhibition was -8.62%. Turning to `COc1ccc(Oc2ncc3nc(-c4cn(C)c5ccccc45)c(=O)n(C4CC4)c3n2)cc1`, the activity change, negative = inhibition was -4.88%. Turning to `COCCNc1ncncc1-c1c(C)noc1C`, the activity change, negative = inhibition was 8.31%.

Turning to `Cc1noc(C)c1-c1ccc2ncnc(Nc3ccc(F)cc3)c2c1`, the activity change, negative = inhibition is -20.2%. As for `O=c1c(-c2cccs2)nc2cnc(N3CCOCC3)nc2n1Cc1cccs1`, the figure is 15.1%; as for `Cc1noc(C)c1-c1ccc2ncnc(N(C)C)c2c1`, -2.75%; as for `CC(=O)NCCNc1ncnc2ccc(-c3c(C)noc3C)cc12`, 12.8%.

As to `CN(C)c1ncc2nc(-c3cn(C)c4ccccc34)c(=O)n(C[C@H]3CCCO3)c2n1`, the activity change, negative = inhibition is -23.8%. Consider `CN1CCN(c2ncc3nc(-c4ccc(Cl)cc4)c(=O)n(Cc4cccs4)c3n2)CC1`, for which the activity change, negative = inhibition is 140% [activator] (active).

In the case of `CN(Cc1ccco1)c1ncncc1-c1ccoc1`, the activity change, negative = inhibition is -12.2%.

The values are drawn from PubChem BioAssay (NCATS).
